Laboratory results taken from the supplement of paper PMC10105736.
A number with no mark means an inactive call.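 The calls were made as follows: active = MAPPIT score above the 99th percentile of random reference set scores in the same batch; inactive = at or below it.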

Columns and labels:
Assay in all cases: MAPPIT interaction score (arbitrary units); higher = stronger binary interaction signal, active = hit call of the paper
[1] = target: HP5; conditions: MAPPIT configuration: N-N; pair source set: Curagen_low_conf
[2] = target: HP6; conditions: MAPPIT configuration: N-N; pair source set: screen_1
[3] = target: Hmg-2; conditions: MAPPIT configuration: N-C; pair source set: screen_3
[4] = target: Hn; conditions: MAPPIT configuration: N-N; pair source set: Curagen_high_conf
[5] = target: jbug; conditions: MAPPIT configuration: N-C; pair source set: screen_3
[6] = target: Hrb27C; conditions: MAPPIT configuration: N-N; pair source set: Lit-BM-16
[7] = target: Hsc70-1; conditions: MAPPIT configuration: N-N; pair source set: DPIM
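Also: HEK293T cells with Epo stimulation, STAT-responsive firefly luciferase reporter, fold induction versus unstimulated cells divided by the larger fold induction of two negative controls lacking either bait or prey.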

B1: ZIPIC (protein)
chain: MNCCICQFSVRVPKDIHTDTVGHPPVLISELVLQCTRGTNYVLTEESSTICKKCCEKLARYHKSIQIARKLRGEILELIHSPYMSKDHKQTSYKEDDLDRETTISKFDGNIEEAQQQDEEEQELESVGTTVTLVGPAGIVEEVAEEEHTFIIKQSEEEDEFHSVDLELDIDNEIIINEEEAHEVEEVAHEIEEVAHEIEEEDLLPHDKQEAQEEDFFKEDTMSDFDEHLDGAIEYIISDGEDQEQDNESSGEYTVNIQCPSCPEKFSSRRAYNVHTKREHFPGYVCDQCGKTLQSYSGFIGHLQNHEPVKQFACPVCPERFSRKFRLKHHMAWHSGETPYQCDVCSKRFVHKVALYKHKMIHDSETKRLECQVCGFKTRTKAHLERHMRSHTGDKPFACPVCNKRFSQMYNMKAHLREHESPGTNRHRRFHCSKCTHTFINEQNYDAHVQRDDCTPV
**Q.** B1 was tested. Which MAPPIT interaction score [1] did it give?
**A.** 0.196

B2: dmt (protein)
chain: MVRTRPVPCVPSPDVNTATRRNPGRPKKQSIGADLSTTISKPGRPKKLSIGADLTTIRKPGRPKKLGADLTTIIRKPGRPTKLSNKQSLTALNEPECRIRKCVVKIRRIKVKNGVVSEISRNDAPDVDASTFEPARNSTMYIPSKVQKSTQPQNIKENVAGPETSPCQQRIRSKSPSGPAAEISPKKPPRFFHRDQPLTRTRSSVTRNVFDFLSQSQIEDDSDREDPAADIIQRLVKDGKACVMVRSRKIGKPRAKRTAKKVRPVGNRRKVSTKDNEPEPVKVVPKSIEPRLQKPSRSLSTIFEPEEDYSNDSEHGYVQPIEVPVQVHVEPSTSKQAHEGAYSNLARSVMLNQTQAQNPLPSTDRRRELINMARQLVSTPLNRRAPPVTDVSATTTALSPIAHQSPNAVRTAGGKSPWRVSDDSPLPNTFMFGFNNSQMPSYSSDHVQRRHVYVPDSPVEHAENIPHEESICPPLHEQNHDSNANDSNEENRPPPTISKSMSINDQESEENAENFVHLPNPRRTLQKRTPFKDINILEVVTLPSWKKNVTATVSKEITPTRVAPRPMATSSPAQRSQTRSNLFGFDDDFACEDIPRKSTTPSKGIAPTSMSLNREVTPALANRNQTEVNTFGCNEILPCENIPKEKETNTEERTSSSQNLFGFDEFITESQDSPANFTGLSQNVNLHDKLHRLAELRPRDGELPQVSYTSIRSDCLGESHSKQTDIRYMLCSTMIAPPRPAKRKPAAPTARESMGLFRVDQDEPEQSFADKQPRRTYVKERPQRKRKKRVQILYIESESEDEDEQDSHDKSLDSPEKKRHHVKRPRRDIEHEAKLEQFVTSFNKQCEEVEKFPVIIE
**Q.** How did the MAPPIT interaction score [2] turn out when B2 was run?
**A.** 4.14 (active)

B3: Sas10 (protein)
chain: MDSDGDDYVMSGSDQEYDDEEREILEDLRKQRKKPHDPVQEVLGFSDDDDDDDDDDEEEQQDVAELMRDSDIEGAEDDDRDLPNTMDWGSKRSTYYNTDFVDQDYSSYNAQEEEQARAEEEEAKKIQLRLAKRMSEADFQLDNVEAAPAGSSDDNELSHITKVTSDLAGLSERERRQLMHSESPEFIILTQDFQQHLDEVKNLLKPVLNYVRKHDVPMVPALQYAGLCHTVLTTYCSNVAFYLLLKARRIDVKAHPVIRRLVQLKDLIEELKPRYEEYIRPQLEALLERIEDGDAFTVLDVAQRKAKLQILNKYNDGQQASVSSDDDDNDDDDDAESKEKDLQEEAGEEEEEEDARRGITYQMAKNKGLTPHRKKELRNPRVKHRGKYRKALIRRKGAVRTVRKELQRYGGELSGIKAGVTKSVKFRT
**Q.** Which MAPPIT interaction score [3] does the source give for B3 here?
**A.** 0.087

B4: Nelf-E (protein)
chain: MVYIHFPNNLTEEEQMLQAKYQKLKKKKKALQAHKAPKPEPESSLTLKRPTDARDAREVARKLIKSGAIPAIQKQTKQDQTSFKRPKGQERAKRSTSETTVASYQPFSSTQNDVAQETIISEIIKEEPRRQNLYQHFATERDREERGMPEKVPMDTAQPEKPRAGNTIFVSGNKVTEDFLKKTFNDYGTIVNVSMEIEKSRGFVSFAKPESADRAIAEIHGKNVNGINLQVQLARRQPQIEPINDASSSAVWSSIAASKSQKGSHKDHREMVQYDEDFLL
**Q.** With B4 as the binder, how does the MAPPIT interaction score [4] read?
**A.** 0.208

**Q.** What about the MAPPIT interaction score [5] of the same binder?
**A.** 0.0879

B5: sqd (protein)
chain: MAENKQVDTEINGEDFTKDVTADGPGSENGDAGAAGSTNGSSDNQSAASGQRDDDRKLFVGGLSWETTEKELRDHFGKYGEIESINVKTDPQTGRSRGFAFIVFTNTEAIDKVSAADEHIINSKKVDPKKAKARHGKIFVGGLTTEISDEEIKTYFGQFGNIVEVEMPFDKQKSQRKGFCFITFDSEQVVTDLLKTPKQKIAGKEVDVKRATPKPENQMMGGMRGGPRGGMRGGRGGYGGRGGYNNQWDGQGSYGGYGGGYGGYGAGGYGDYYAGGYYNGYDYGYDGYGYGGGFEGNGYGGGGGGNMGGGRGGPRGGGGPKGGGGFNGGKQRGGGGRQQRHQPY
**Q.** With B5 as the binder, how does the MAPPIT interaction score [6] read?
**A.** -0.206

B6: caly (protein)
chain: MNAAGGGSGAQAAAVAAGNNSLSHNALLSTASGATTMPMAQLADGWLELESDPGLFTLLLKDFGCHDVQVEEVYDLQKPIESPYGFIFLFRWIEERRARRKIVETTAEIFVKDEEAISSIFFAQQVVPNSCATHALLSVLLNCNENNLQLGDTLSRLKTHTKGMSPENKGLAIGNTPELACAHNSHAMPQARRRLERTGAGVSSCRFTGEAFHFVSFVPINGQLFELDGLKPYPMNHGGWEDSEDWTDKFRRVMAERLGIATGEQDIRFNLMAVVPDRRIAITHKLKMLRTNQAIVSGTLQKLLKADEQGESGNGDSQRPDTPTTLLEPSAFTARDLQSLLKNLDTEIAINEQHLADENDRRHMFKVDASRRTHNYDKFICTFLSMLAHQGVLGELVSQHLLPSKKVSGQGAANRISKQSTTASAGGSTAAGTASTPKTQQQQAAAAKNGKSPSKTPGRRRKGRNKCRKRK
**Q.** B6 was tested. Which MAPPIT interaction score [7] did it give?
**A.** 2.29
